# Laboratory results as given in publication PMC5540273 (PLoS ONE, 2017).
# Test system: AURKB
# Details: concentration: 1 μM, replicates: in singlicate; n = 1
# 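Also: KINOMEscan kinase panel screen.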
row,SMILES,%Inh [%]
1,Cc1nnc(-c2ccc3ncn(-c4ccc(S(C)=O)cc4)c3c2)o1 (stereo not shown),10
2,CCn1c(-c2nonc2N)nc2ccccc21 [SB-693162/GW549034],37
3,O=C(Nc1n[nH]c2cc(-c3ccccc3F)ccc12)C1CC1 [SB-733371],51
4,CC(C)(C)c1ccc(C(=O)Nc2cn3cc(-c4ccccc4)ccc3n2)cc1,51
5,Nc1ncnc2c1ncn2-c1cccc2ccccc12 [SKF-97184],28
6,CCCC(=O)Nc1n[nH]c2ncc(-c3cccc4ccccc34)cc12 [SB-642057],24
7,Cc1cccc(-c2nc(Nc3ccc4c(cnn4C)c3)c3ccccc3n2)n1 [GW876731],6
8,COC(=O)c1c(-c2ccccc2)c2cc(Br)ccc2c(=O)n1Cc1ccc(NC(=O)CCC(=O)O)cc1,9
9,O=C1NC(=O)C(c2ccccc2)=C1Nc1cccc(O)c1 [SB-390534],35
10,CCCNC(=O)Nc1ccc(Oc2ncnc3ccn(C)c23)cc1,60
11,COc1cc2nccc(Nc3cccc(Oc4ccccc4)c3)c2cc1OC.Cl [GW284543],0
12,COc1cc2ncn(-c3cc(OCCCc4ccccc4)c(C(N)=O)s3)c2cc1OC [GSK205189],18
13,CCn1c(-c2ccoc2)nc2cnccc21 [SB-733887],45
14,COc1ccc(-c2coc3ccc(-c4nnc(SCc5cccc(C#N)c5)o4)cc23)cc1,12
15,COC(=O)c1c(-c2ccccc2)c2cc(C)ccc2c(=O)n1Cc1ccccc1,9
16,CCc1nc(-c2cccc(C)c2)c(-c2ccncc2)s1,13
17,Cc1ccc(Oc2ccc(Nc3ncnc4cc[nH]c34)cc2C)cn1,0
18,COc1cccc(C2=C(N(C)c3ccccc3)C(=O)NC2=O)c1 [SB-334865],32
19,COc1ccc(-n2cnc3c(N)ncnc32)cc1 [SKF-97236],16
20,Cc1c(Cn2c(C)nn3c(=O)cc(N4CCO[C@H](C)C4)nc23)cccc1C(F)(F)F [GSK2373690],27
21,COc1cc(Nc2nccc(N3CCC(NC(=O)C(C)c4ccc(Cl)cc4)C3)n2)cc(OC)c1OC (stereo not shown) [GSK1379757],60
22,COc1cc2ncn(-c3cc(OCc4ccc(S(C)(=O)=O)cc4)c(C(N)=O)s3)c2cc1OC [GW869979],0
23,Cc1nnc(-c2ccc(C)c(-c3ccc(C(=O)O)cc3)c2)o1 [GW608005],0
24,COc1ccc(-c2cc3c(C)nc(N)nc3n([C@H]3CC[C@H](O)CC3)c2=O)cn1,0

# Test system: AURKC
# Details: concentration: 1 μM, replicates: in singlicate; n = 1
row,SMILES,%Inh [%]
1,CCC(=O)c1c(-c2ccccc2)c2cc(Cl)ccc2c(=O)n1Cc1cc(S(C)(=O)=O)n(CC(F)F)n1,0
2,CCC(=O)c1c(-c2ccccc2)c2cc(Cl)ccc2c(=O)n1Cc1cc(S(C)(=O)=O)n(CC(N)=O)n1,0
3,O=C(Nc1ccc2c(c1)OCO2)NC1CCN(c2ccnc(NCc3ccc(F)cc3)n2)CC1 [GSK1379859],24
4,Cn1c(=O)c(F)c(Nc2ccc(I)cc2F)c2c(=O)n(OC[C@H](O)CO)cnc21,30
5,Nc1nccc2scc(-c3ccc4c(c3)CCN4C(=O)Cc3ccccc3)c12 [GSK2576924],25
6,C[C@@H]1CC[C@H](C(=O)NC2CCCCC2)CN1c1cc(-c2ccc3c(N)n[nH]c3c2)nc(N)n1 [GSK2291363],69
7,O=C(NCCNc1ccnc(Nc2ccc(F)cc2)n1)Nc1ccc2c(c1)OCO2 [GSK1379882],36
8,CCS(=O)c1ccc(-c2coc3ccc(-c4nnc(C)o4)cc23)cc1 (stereo not shown),0
9,Cc1cccc(-c2cc(-c3c[nH]nc3-c3ccccn3)ccn2)c1 [GW679395],0
10,CN1C(=O)C(Nc2ccccc2)=C(c2ccccc2)C1=O [SB-300079],0
11,COc1cccc(-n2cnc3c(N)ncnc32)c1 [SKF-97416],5
12,COc1ccc(CNC(=O)NC2CCN(c3ccnc(Nc4ccc(F)cc4)n3)C2)cc1 (stereo not shown) [GSK1379706],19
13,Nc1n[nH]c2nnc(-c3ccccc3)c(-c3ccccc3)c12 [GW554060],13
14,Cc1nnc(-c2ccc3ncn(-c4ccc(S(C)=O)cc4)c3c2)o1 (stereo not shown),5
15,CCn1c(-c2nonc2N)nc2ccccc21 [SB-693162/GW549034],0
16,O=C(Nc1n[nH]c2cc(-c3ccccc3F)ccc12)C1CC1 [SB-733371],46
17,CC(C)(C)c1ccc(C(=O)Nc2cn3cc(-c4ccccc4)ccc3n2)cc1,0
18,Nc1ncnc2c1ncn2-c1cccc2ccccc12 [SKF-97184],0
19,CCCC(=O)Nc1n[nH]c2ncc(-c3cccc4ccccc34)cc12 [SB-642057],16

row,SMILES,%Inh [%]
1,Cc1cccc(-c2nc(Nc3ccc4c(cnn4C)c3)c3ccccc3n2)n1 [GW876731],0
2,COC(=O)c1c(-c2ccccc2)c2cc(Br)ccc2c(=O)n1Cc1ccc(NC(=O)CCC(=O)O)cc1,0
3,O=C1NC(=O)C(c2ccccc2)=C1Nc1cccc(O)c1 [SB-390534],0
4,CCCNC(=O)Nc1ccc(Oc2ncnc3ccn(C)c23)cc1,0
5,COc1cc2nccc(Nc3cccc(Oc4ccccc4)c3)c2cc1OC.Cl [GW284543],0
6,COc1cc2ncn(-c3cc(OCCCc4ccccc4)c(C(N)=O)s3)c2cc1OC [GSK205189],45
7,CCn1c(-c2ccoc2)nc2cnccc21 [SB-733887],10
8,COc1ccc(-c2coc3ccc(-c4nnc(SCc5cccc(C#N)c5)o4)cc23)cc1,0
9,COC(=O)c1c(-c2ccccc2)c2cc(C)ccc2c(=O)n1Cc1ccccc1,0
10,CCc1nc(-c2cccc(C)c2)c(-c2ccncc2)s1,0
11,Cc1ccc(Oc2ccc(Nc3ncnc4cc[nH]c34)cc2C)cn1,10
12,COc1cccc(C2=C(N(C)c3ccccc3)C(=O)NC2=O)c1 [SB-334865],0
13,COc1ccc(-n2cnc3c(N)ncnc32)cc1 [SKF-97236],63
14,Cc1c(Cn2c(C)nn3c(=O)cc(N4CCO[C@H](C)C4)nc23)cccc1C(F)(F)F [GSK2373690],30
15,COc1cc(Nc2nccc(N3CCC(NC(=O)C(C)c4ccc(Cl)cc4)C3)n2)cc(OC)c1OC (stereo not shown) [GSK1379757],72
16,COc1cc2ncn(-c3cc(OCc4ccc(S(C)(=O)=O)cc4)c(C(N)=O)s3)c2cc1OC [GW869979],0
17,Cc1nnc(-c2ccc(C)c(-c3ccc(C(=O)O)cc3)c2)o1 [GW608005],6
18,COc1ccc(-c2cc3c(C)nc(N)nc3n([C@H]3CC[C@H](O)CC3)c2=O)cn1,0
